Test results: PubChem BioAssay (NCI)
The panel holds about 83,000 compounds, 20% with a hit somewhere; the sample as a whole holds those more often.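 Percent growth is the endpoint: 0 to 100 indicates growth inhibition (40 means 60% inhibition), 0 means no net growth, and negative values indicate cell death.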 Unmarked numbers belong to inactive results. The source made the active and inactive calls. Rule for the calls: active = growth percent below 10; inactive = the rest.

Tested on: HL-60(TB) leukemia
Experiment: NCI-60 one-dose screen, 48 h (100 = growth as untreated, 0 = no growth, -100 = all killed)
Settings: 10 µM unless noted

Row | Structure (SMILES) | growth
1 | Nc1nc(Nc2ccccc2)c2ncn(Cc3ccc4c(c3)OCO4)c2n1 | 25.1%
2 | CCOC(=O)c1c2c(c(C)n1Cc1ccccc1)-c1nc(N)ncc1CC2 | 96.2%
3 | COc1ccc(-c2nc3ccccn3c2/C=C/C(=O)c2cc(OC)c(OC)c(OC)c2)cc1OC | 9.67% (active)
4 | O=C(NNC(=O)N1c2ccccc2C=Cc2ccccc21)c1ccccc1 | 98.8%
5 | FC(F)(F)c1cccc(CNC2CCN(CCc3ccccc3)CC2)c1 | 46.2%
6 | CC(=O)CC1CCCC1c1ccc2ccccc2c1 (stereo not given) | 101%
7 | COc1cc(-c2cc(-c3nc4cc(Cl)c(Cl)cc4[nH]3)[nH]n2)cc(OC)c1OC | 14.2%
8 | NNC(=O)CSc1nc2scc(-c3ccccc3)c2c(=O)n1-c1ccccc1 | 84%
9 | C#CCSc1nnnn1-c1ccc(Br)c(C)c1 | 88.4%
10 | CN(C)c1ccc(/C=C\C2=[N+](C)c3ccccc3C2(C)C)cc1 | 22.9%
11 | Cc1cnc(NC(=O)Nc2cc(Br)c(C)cc2OC[C@@H]2CNCCO2)cn1 | -25.3% (active)
12 | COc1cccc(C(=O)NCCCNc2cc(-c3cn(-c4ccccc4)nc3-c3cccc(OC)c3)ccn2)c1 | 22.7%
13 | N#C/C(=N\Nc1ccc(Cl)cc1)C(=O)Nc1cc(-c2ccccc2)nn1-c1ccccc1 | 27.5%
14 | C=C1CCC2C3(C)COC(c4ccccc4)OC3CCC2(C)C1C/C=C1/C(=O)OCC1OC(C)=O (stereo not given) | 56%
15 | O=Nc1c(-c2c(O)[nH]c3ccc([N+](=O)[O-])cc23)[nH]c2ccc(O)cc12 | 3.67% (active)
16 | O=C(Oc1ccccc1)C(Br)C(Br)c1ccccc1 (stereo not given) | 2.65% (active)
17 | CCOC(=O)CC[C@H](NC(=O)c1ccc(N(C)Cc2cnc3nc(N)nc(N)c3n2)c2ccccc12)C(=O)OCC | 20.7%
18 | NC(=Nc1ccccc1)SCCCSC(N)=Nc1ccccc1 | 82.6%
19 | COc1ccc(Nc2ncc(C(N)=O)c(NCCCNC(=O)C3CCC3)n2)cc1 | 46.6%
20 | Oc1c(Cl)cc(Oc2cc(Cl)c(O)c(CN3CCOCC3)c2)cc1CN1CCOCC1 | 86.7%

Row | Structure (SMILES) | growth
21 | Cc1nn(-c2ccccc2)cc1/C=C1\SC(N2CCCCC2)=NC1=O | 93%
22 | Nc1ccc(-c2csc(-n3[nH]c(=O)ccc3=O)n2)cc1 | 97.1%
23 | CCOC(=O)C(NC(=O)C(Cl)Cl)C(O)c1ccccc1 (stereo not given) | 113%
24 | C#CCOc1ccc2ncnc(N3CCN(C(=O)CCl)CC3)c2c1 | 73.4% [8.25 µM]
25 | Cc1cccc(N2C(=O)/C(=C/C(Cl)=C/c3ccc([N+](=O)[O-])cc3)SC2=S)c1C | -13.3% (active)
26 | CNc1ncc2cc(-c3cc(NC(=O)NCCC(C)(C)C)c(F)cc3C)c(C)nc2n1 | 6.32% (active)
27 | CCOC(=O)c1c(NC(=O)c2ccccc2)sc2c(O)c(CN(CC)CC)ccc12 | 0.395% (active)
28 | CC(C)C1C2=C(NCCN1C(=O)c1ccncc1)C(C)(C)N(Cc1ccccc1)C2=O (stereo not given) | 87.3%
29 | CC(=O)N(C(C)=O)c1ccc(C)cc1 | 92.9%
30 | COc1ccc(-c2nn(-c3cccc(NC(=O)c4ccc5c(c4)OCCO5)c3)cc2-c2ccncc2)cc1Cl | -2.93% (active)
31 | CC(=O)Nc1ccc(S(=O)(=O)c2ccnc3cc(Cl)ccc23)cc1 | 87%
32 | C[C@]12CCC3c4ccc(O)cc4C[C@@H](CCCCCCCCCS(=O)CCCC(F)(F)C(F)(F)F)C3C1CC[C@@H]2O (stereo not given in full) | 73.3%
33 | CCn1cc(C(=O)NN=C2CCCCCC2)c(=O)c2ccc(C)nc21 | 80.2%
34 | C1CCN(c2nc(N3CCCCC3)nc(N3CCOCC3)n2)CC1 | 112%
35 | O=C(O)c1ccccc1Oc1cc(-c2ccco2)nc(OCCBr)n1 | 100%
36 | CCCN(CCSSCCNc1nc(N(C)O)nc(N(C)O)n1)c1nc(N(C)O)nc(N(C)O)n1 | 88%
37 | CCOC(=O)c1cc(C(=O)c2ccc(OC)c(OC)c2)n2c1ccc1ccc3cccnc3c12 | 3.73% (active)
38 | O=C(NCCCl)Nc1nccnc1OCc1ccc(F)cc1 | -18.9% (active)
39 | Nc1ccc(C(=O)/C=C/c2ccccc2)cc1 | 27.4%
40 | Cc1cc(Cl)cc(Cc2cc(Cl)cc(C)c2O)c1O | -27.9% (active)
